{
  "source": "PubChem BioAssay AID652141",
  "about": "(The Scripps Research Institute Molecular Screening Center, 2013)",
  "note": "The campaign covered roughly 5,600 compounds. About 4,500 (80%) were called active. So high a share suggests a set chosen from earlier hits. Only a sample is shown. A number with no mark means an inactive call. Rule as the data show it: active = inhibition above about 10%; inactive = the rest.",
  "data": [
    {"experiment": "inhibition of coupled GDH and TPI enzymes – biochemical, fluorescence, high throughput, artefact control for M. tuberculosis FBA inhibitor project (AID 652141)", "details": "GDH-TPI coupled enzyme counterscreen, at 1 µM, stronger effect = higher value", "values": [
      {"smiles": "O=C(CCC(=O)N/N=C/c1ccc(Br)o1)N/N=C/c1ccc(Br)o1", "inhibition": "88.2% (active)"},
      {"smiles": "COc1ccccc1NC(=O)COc1ccc(C(=O)OCC(=O)N(C(C)C)C(C)C)cc1OC", "inhibition": "-2.75%"},
      {"smiles": "CC1(C)Cc2c(C#N)c(SCc3nc4ccccc4[nH]3)nc(N3CCOCC3)c2CO1", "inhibition": "-4.7%"},
      {"smiles": "Cc1ccc(C2Nc3cccc4cccc(c34)N2)cc1", "inhibition": "137% (active)"},
      {"smiles": "CC[C@@H](C)[C@H](NC(=O)CCc1c(C)c2cc3c4c(oc3c(C)c2oc1=O)CCCC4)C(=O)O", "inhibition": "83% (active)"},
      {"smiles": "Cn1nc(-c2ccc(Cl)cc2)c2cc(C(=O)NCc3ccco3)sc21", "inhibition": "33.3% (active)"},
      {"smiles": "Cc1cccc2c1-c1sc(C(=O)NCCCN3CCc4ccccc4C3)cc1CO2", "inhibition": "-4.07%"},
      {"smiles": "Cc1cc(C)c2c(NC(=O)C3CC3)nn(C)c2n1", "inhibition": "72.7% (active)"},
      {"smiles": "Cc1cc(NC(C)C)n2c(nc3ccccc32)c1C#N", "inhibition": "181% (active)"},
      {"smiles": "CCCn1nc2cc(C(=O)NCc3ccccc3)ccc2c1OCC", "inhibition": "-3.32%"},
      {"smiles": "CCN(CC)CCCNC(=O)c1cc2c(=O)[nH]c3ccc(C)cc3c2s1", "inhibition": "98.2% (active)"},
      {"smiles": "COc1ccc2sc(-c3ccc(N(C)C)cc3)c(-c3ccc4cc[nH]c4c3)c2c1", "inhibition": "55.2% (active)"},
      {"smiles": "O=C(c1cc(-c2ccco2)nc2ccccc12)N(Cc1nnc(-c2ccc(Cl)cc2)o1)C1CC1", "inhibition": "72.7% (active)"},
      {"smiles": "Cc1ccc2nc(-c3ccco3)c(Cc3cccc(Cl)c3)n2c1", "inhibition": "63.6% (active)"},
      {"smiles": "Cc1cnc(C(=O)OCC(=O)N2CCc3ccccc32)cn1", "inhibition": "99.3% (active)"},
      {"smiles": "Cc1cc(C)c2c(n1)nn1c(-n3ccnc3)cc(C)nc21", "inhibition": "-4.63%"},
      {"smiles": "CCCCC(NS(=O)(=O)c1ccc(C)cc1)C(=O)Oc1ccc2c3c(c(=O)oc2c1)CCC3", "note": "(centres undefined)", "inhibition": "68.4% (active)"},
      {"smiles": "CCOC(=O)Cc1c(C)nc2c(C#N)c(C)nn2c1C", "inhibition": "39.1% (active)"},
      {"smiles": "O=C1CC2(CCCCC2)Oc2ccc(OCC(=O)N3CCOCC3)cc21", "inhibition": "0.92%"},
      {"smiles": "Cc1ccc(-c2nc3ccccc3c(=O)n2-c2ccc(Br)cn2)cc1", "inhibition": "98.6% (active)"},
      {"smiles": "COc1ccc(-c2ccc(C(=O)NCCN3CCOCC3)c3occc23)c(C)c1", "inhibition": "56.7% (active)"},
      {"smiles": "COC(=O)COc1cc(C)cc2oc(=O)c3c(c12)CCCC3", "inhibition": "105% (active)"},
      {"smiles": "CCNC(=S)Nc1ccc2c(c1)c(=O)n(C)n2Cc1ccc(Cl)cc1", "inhibition": "-3.99%"},
      {"smiles": "CCc1c(C)nc2cc(C)[nH]n2c1=O", "inhibition": "41.7% (active)"},
      {"smiles": "O=C(NCCc1ccccc1)c1ccc2c(c1)N(Cc1ccccc1)CCS2", "inhibition": "29.2% (active)"},
      {"smiles": "CN(CCc1ccccn1)S(=O)(=O)c1ccc2c3c(cccc13)C(=O)N2", "inhibition": "103% (active)"},
      {"smiles": "COc1ccc(-c2oc3ncnc(NCCCO)c3c2-c2ccc(OC)cc2)cc1", "inhibition": "39.6% (active)"},
      {"smiles": "CCOc1ccc2nc(NCCNS(=O)(=O)c3ccccc3)c(C#N)cc2c1", "inhibition": "15.8% (active)"},
      {"smiles": "C=CCn1c(N)c(C(=O)OCC(C)C)c2nc3ccccc3nc21", "inhibition": "59.2% (active)"},
      {"smiles": "Cc1cc(C)c2nc(-c3ccco3)cc(C(=O)O)c2c1", "inhibition": "2.96%"},
      {"smiles": "O=C(O)c1cccnc1Sc1ncnc2sc3c(c12)CCC3", "inhibition": "47.7% (active)"},
      {"smiles": "CCC(C)N(C(=O)COC(=O)C1C(C(=O)OC)=C(C)NC(C)=C1C(=O)OC)C1CCS(=O)(=O)C1", "note": "(centres undefined)", "inhibition": "111% (active)"},
      {"smiles": "COc1ccc(-c2cc(C(=O)Nc3ccccc3O)c3ccccc3n2)cc1", "inhibition": "114% (active)"},
      {"smiles": "O=C(NC1CCN(Cc2ccccc2)CC1)c1cc(Br)c(Br)[nH]1", "inhibition": "764% [above what the read-out allows, likely interference] (active)"},
      {"smiles": "COCCCNC(=S)N(CCN(C)C)Cc1cc2cc3c(cc2[nH]c1=O)OCCO3", "inhibition": "41% (active)"},
      {"smiles": "COCc1cc(=O)oc2cc(NS(=O)(=O)c3ccc(C)cc3)ccc12", "inhibition": "51.2% (active)"},
      {"smiles": "CN(C(=O)c1cc2c(=O)n3ccccc3nc2s1)C1CCCCC1", "inhibition": "46.3% (active)"},
      {"smiles": "CCCCNc1c(-c2cccc(Sc3ccc(OC)cc3)c2)nc2ccccn12", "inhibition": "32.5% (active)"},
      {"smiles": "CCCCOc1ccc(-c2nnc(-c3ccco3)o2)cc1", "inhibition": "140% (active)"},
      {"smiles": "COCCCn1c(CCC(=O)O)ccc1-c1ccc(F)cc1", "inhibition": "43.6% (active)"},
      {"smiles": "O=C(NCCN1CCOCC1)c1ccc2c(c1)N(Cc1ccc(Cl)cc1)CCS2", "inhibition": "48.2% (active)"},
      {"smiles": "CN(C(=O)c1ccccn1)c1nnc(-c2ccccn2)s1", "inhibition": "520% [above what the read-out allows, likely interference] (active)"},
      {"smiles": "Cc1cc(C)cc(NC(=O)CSc2ccccc2)c1", "inhibition": "58.2% (active)"},
      {"smiles": "CC(C)n1ncc2c(C(=O)NCc3ccccc3CN(C)C)cc(C3CC3)nc21", "inhibition": "108% (active)"},
      {"smiles": "Cc1ccc(S(=O)(=O)N2C[C@@H](C)[C@]3(C2)[C@H](O)[C@H](OC(=O)NCc2ccccc2)C[C@H]2C(=O)N(c4ccccc4)C(=O)[C@H]23)cc1", "inhibition": "-1.04%"},
      {"smiles": "CCOC(=O)c1c(-c2ccccc2)oc2ccc(OCC(N)=O)cc12", "inhibition": "126% (active)"},
      {"smiles": "O=C(CN1C(=O)c2cccc3cccc(c23)C1=O)N1CCCCC1", "inhibition": "53.9% (active)"},
      {"smiles": "CC(C)Cn1c(N)c(C(=O)NCc2cccs2)c2nc3ccccc3nc21", "inhibition": "29.6% (active)"},
      {"smiles": "CCc1ccc(-c2cc(C(=O)NCc3ccco3)c3ccccc3n2)s1", "inhibition": "-5.16%"},
      {"smiles": "CCN1CCc2c(C#N)c(NCc3ccccc3)nc(NCCO)c2C1", "inhibition": "139% (active)"},
      {"smiles": "O=C(Nc1cccc2ccccc12)N1CCN(Cc2ccc3c(c2)OCO3)CC1", "inhibition": "34.8% (active)"},
      {"smiles": "COc1cccc(NC(=O)CN(C)CC(=O)Nc2ccc3c(c2)CCC3)c1", "inhibition": "73.6% (active)"},
      {"smiles": "COc1ccccc1C(=O)Nc1ccc(OCC(=O)N2CCCCC2)cc1", "inhibition": "137% (active)"},
      {"smiles": "COc1ccc(NC(=O)N2CCC(Cc3ccccc3)CC2)cc1", "inhibition": "23.6% (active)"},
      {"smiles": "CCOC(=O)c1c(-c2ccccc2)oc2ccc(OC(=O)N(C)C)cc12", "inhibition": "164% (active)"},
      {"smiles": "Cc1ccc(Cn2c(C)nc3c(c2=O)c2nc4ccccc4nc2n3Cc2ccco2)cc1", "inhibition": "48.7% (active)"},
      {"smiles": "COC(=O)CSc1nc(C)c2ccc(OC)cc2n1", "inhibition": "-4.3%"},
      {"smiles": "COc1ccc(C2C3=C(CCCC3=O)N(CC(=O)O)C3=C2C(=O)CCC3)cc1", "inhibition": "107% (active)"},
      {"smiles": "CN1CCc2c(sc3c2c(NCc2ccco2)nc2nnnn23)C1", "inhibition": "183% (active)"}
    ]}
  ]
}
